Test results reported in PubChem BioAssay (NCI).
Compounds without any hit were thinned out: in the full panel of roughly 83,000, 20% have a hit.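 Method: cells in 96-well plates; compound added at one concentration; 48 h incubation; percent growth measured; values under 10 scored active.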 The source made the active and inactive calls.

Each molecule was assayed on HL-60(TB) leukemia (assay: NCI-60 one-dose screen, 48 h (100 = growth as untreated, 0 = no growth, -100 = all killed)). Settings: 10 µM unless noted.

SMILES | growth
Cn1cc(-c2csc(-c3c[nH]c4ccccc34)n2)c2cnccc21 | -30.2% (active)
COc1ccc2c(c1)N(CCO)C1=C(C(=O)OC1)C2c1cc(OC)c(OC)c(OC)c1 (stereo not given) | -16.7% (active)
Nc1nc(-c2ccc(Cl)cc2)cc(-c2cc3ccccc3oc2=O)n1 | 125% (inactive)
COc1ccc(Sc2[nH]c(C(C)=O)c3ccccc23)cc1 | 23.3% (inactive)
ClC1c2ccccc2CCc2ccccc21 | 122% (inactive)
CC(C)(C)c1ccc(C2CC(=O)C3=C(C2)Nc2ccccc2N(C(=O)c2ccccc2Cl)C3c2ccc(F)cc2)cc1 (stereo not given) | -19.8% (active)
CC(=N\N=C(N)N)/C(=N/N=C(N)N)c1ccccc1 | 98.7% (inactive)
ClC1=C(Br)C(Br)(Br)C(=C(Br)Br)C1(Br)Br | 29.8% (inactive)
CCOC(=O)c1ccc(NC(=S)P(=O)(c2ccccc2)c2ccccc2)cc1 | 80.4% (inactive)
O=C(NC1CCCCC1)c1ccc(Nc2ncnc3c2cnn3-c2ccccc2)cc1 | 106% (inactive)
O=C(c1nc2ccccc2[nH]1)C1C(c2cccc([N+](=O)[O-])c2)C2CC3CCCCC3N2[C@@]12C(=O)Nc1cc(Cl)ccc12 (stereo not given in full) | 4.05% (active)
CCC#CC[C@H]1C/C=C2/C(=O)C=C[C@@H]2C/C=C\CCCC(=O)O1 | -19.1% (active)
COc1ccc(NC(=S)Nc2ccccn2)cc1 | 84.9% (inactive)
NC(=O)c1ccc2nc3c(n2c1)C(=O)C(=O)c1ccccc1-3 | -42.2% (active)
CN(C)C(=O)Oc1cccc([N+](C)(C)C)c1 | 91% (inactive)
Cc1ccc(S(=O)(=O)/C(=C\c2ccc(Cl)cc2)C(=O)c2ccccc2)cc1 | 97.1% (inactive)
OC1CSSC1Cn1cnc2c(Nc3ccc(OCc4cccc(F)c4)c(Cl)c3)ncnc21 (stereo not given) | -29.3% (active)
Cc1ccc2c(C(C[N+](=O)[O-])c3ccco3)c(-c3ccccc3)[nH]c2c1 (stereo not given) | -5.69% (active)
CC(C)(C)c1ccc(Cn2c(-c3nonc3N)nc3ccccc32)cc1 | 51.4% (inactive)
Cc1cc2c(c(C)c1Cl)C(=O)/C(=C/c1ccco1)O2 | 97.5% (inactive)

SMILES | growth
CCN1CCN(Cc2ccc(Cc3ncc(F)c(-c4cc(F)c5nc(C)n(C(C)C)c5c4)n3)nc2)CC1 | 27.3% (inactive)
CCCCC1COc2cccc3c(SCC(=O)N(C)c4cccc(Cl)c4)cc[n+]1c23 (stereo not given) | 102% (inactive)
O=C1c2cccc3c(-c4ccc5c(c4)ncn5C4CCCCC4)ccc(c23)C(=O)N1CCO | 103% (inactive)
CSc1nc(-c2ccco2)c(C#N)c(=O)n1C | 95.9% (inactive)
Cc1nccc2c3ccc(OCc4cn(Cc5ccc(Br)cc5)nn4)cc3n(CCCc3ccccc3)c12 | 89% (inactive)
C=C(C)[C@@H]1CC[C@]2(COCCCN)CC[C@]3(C)[C@H](CC[C@@H]4[C@@](C)(CCCNCCCN)[C@H](C(=C)C)CC[C@]43C)[C@@H]12 | -9.28% [100 µM] (active)
O=C(O)CSc1ccc(NCc2oc(CO)cc(=O)c2O)cc1 | 69.3% (inactive)
COc1cc(C2Cc3ncccc3-c3[nH]c(=O)c4cccnc4c32)cc(OC)c1OC (stereo not given) | -2.08% (active)
Nc1c2c(c(O)c3c1=C(CO)C=N3)=NCCS2 | -33.7% (active)
c1ccc2c(c1)ncn2-c1nc2ccccc2n2c1nc1ccccc12 | 102% (inactive)
O=C(Nc1ccc(-n2cc(-c3ccncc3)c(-c3ccc(O)c(Cl)c3)n2)cc1)Nc1cccc(Cl)c1Cl | 78.8% (inactive)
CCCCCCC(C)c1ccccc1O (stereo not given) (tested in a mixture with another compound) | 113% (inactive)
COc1cc(/C=C/c2cc(/C=C/c3ccc(O)c(OC)c3)n(-c3c(C)cccc3C)c(=O)n2)ccc1O | 6.05% (active)
C=CCOc1ccc(N=NC(C#N)C#N)cc1 | 0.44% (active)
O=C(CN(C(=O)Cn1c(=O)n2nnnc2c2ccccc21)c1ccccc1C(F)(F)F)Nc1ccc(C(F)(F)F)cc1 | 101% (inactive)
COc1cc2nnc3c4cccnc4[nH]c3c2cc1OC | -54.3% (active)
C=C(C)[C@@H]1CC[C@]2(C=NCCCNCCCCNCCCN)CC[C@]3(C)[C@H](CC[C@@H]4[C@@]5(C)CCCNC(C)(C)[C@@H]5CC[C@]43C)[C@@H]12 | 89.6% (inactive)
CN1CCN(Cc2ccc(NC(=O)c3[nH]ncc3Nc3ccnc4ccnn34)cc2)CC1 | 45.5% (inactive)
Cc1cccc(-c2nc(C(C)C)sc2-c2ccnc(NCCCNS(=O)(=O)c3ccc(Cl)cc3)c2)c1 | 80.1% (inactive)
CCN(CC)CCCCCCCNc1cc(OC)cc2c(C)ccnc12 | 56.2% (inactive)
